Experimental data from paper PMC12215968.

Biological target: Ubiquitin-ribosomal protein eS31 fusion protein (UniProt P62979)
Assay: cross-link between two proteins; cross-linking mass spectrometry

Listed as a hit, yes:
Ubiquitin-conjugating enzyme E2 N, P61088
Ubiquitin carboxyl-terminal hydrolase 5, P45974
Ubiquitin-conjugating enzyme E2 K, P61086
